Results from PubChem BioAssay (NCATS).
Records with an inconclusive call do not appear. Activity calls are given as the source filed them. Calls come from the whole dose curve.

What follows are molecules tested against Peroxisome proliferator-activated receptor delta (Homo sapiens) (UniProt Q03181) (assay: qHTS assay for small molecule agonists of peroxisome proliferator-activated receptor delta signaling (AID 588534;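 note: 0% = DMSO basal wells and 100% = positive control agonist at 10 µM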)). Conditions: HEK293T PPARdelta-UAS-bla, beta-lactamase ratio, 18 h; series mostly up to 76.7 µM; activation: at the top concentration.
Sequence of Peroxisome proliferator-activated receptor delta (Homo sapiens) (Q03181 whole entry, looked up): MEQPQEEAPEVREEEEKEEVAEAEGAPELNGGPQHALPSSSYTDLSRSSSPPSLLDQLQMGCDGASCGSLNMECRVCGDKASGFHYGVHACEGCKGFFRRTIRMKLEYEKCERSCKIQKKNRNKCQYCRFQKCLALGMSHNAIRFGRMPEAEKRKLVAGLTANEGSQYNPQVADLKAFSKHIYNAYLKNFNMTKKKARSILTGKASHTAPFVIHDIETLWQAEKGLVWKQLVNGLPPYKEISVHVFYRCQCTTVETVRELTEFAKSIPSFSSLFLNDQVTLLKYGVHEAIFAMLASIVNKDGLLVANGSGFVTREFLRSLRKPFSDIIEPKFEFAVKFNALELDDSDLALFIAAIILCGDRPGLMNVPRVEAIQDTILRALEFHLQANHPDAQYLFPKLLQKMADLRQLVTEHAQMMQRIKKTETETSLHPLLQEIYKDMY
Source text: NIH Chemical Genomics Center [NCGC] U.S. Environmental Protection Agency [EPA] National Institutes of Environmental Health Sciences [NIEHS] National Toxicology Program [NTP] NCGC Assay Overview The Peroxisome proliferator-activated receptors (PPARs) are lipid-activated transcription factors of the nuclear receptor superfamily with three distinct subtypes namely PPAR alpha, PPAR delta (also called PPAR beta) and PPAR gamma. All these subtypes heterodimerizes with Retinoid X receptor (RXR) and have different physiological functions. […] This role of PPAR delta implicates the potential use of its ligands in the treatment of metabolic disorders.
Compounds were screened in a titration series in 1536-well format. […] Concentration-response titration points for each compound were fitted to the Hill equation yielding concentrations of half-maximal stimulation (EC50) and maximal response (efficacy) values. qHTS protocol for PPAR-delta beta-lactamase assay in agonist mode [Step] [Parameter] [Value] [Description] 1. Reagent; 6 uL; 4000 cells/well 2. Incubation; 37 C for 5 hrs 3. Compounds; 23 nL; 0.59 nM to 92 uM 4. […] Incubation; 37 C for 18 hrs 6. Detection reagent; 1 uL of CCF4-dye 7. Incubation; RT for 2 hrs 8. Detection; Fluorescence; Envision plate reader
`C=CCOC(=O)c1ccccc1N` was tested, and the “activation” value was 2.6% (inactive). In the case of `Clc1nc(Cl)nc(Cl)n1`, the outcome is reported as “inactive”. With `[O-][Br+2]([O-])O` the outcome was “inactive”. In the case of `C=CCc1ccc(OC)c(OC)c1`, the outcome is reported as “inactive”. With `Cc1ccc2ccccc2c1` the “activation” value was 5.3% (inactive). `COc1nc(NC(C)C)nc(NC(C)C)n1` was tested, and the “activation” value was -1.02% (inactive). For `O=C(Cl)C(Cl)(Cl)Cl`, the “activation” value was 11.1% (inactive). For `CCCCOCCOP(=O)(OCCOCCCC)OCCOCCCC`, the outcome was “inactive”. `c1ccc(-c2ccccc2)cc1` was tested, and the outcome was “inactive”. `NC(=S)Nc1ccccc1` was tested, and the outcome was “inactive”. In the case of `CCCOC(=O)c1ccccc1C(=O)OCCC`, the outcome is reported as “inactive”. In the case of `COc1cc(CNC(=O)CCCC/C=C/C(C)C)ccc1O`, the outcome is reported as “inactive”. `Cc1cccc(O)c1` was tested, and the outcome was “inactive”. With `BrCCBr` the outcome was “inactive”. With `CCCCCCCCCCCC(=O)O` the “activation” value was -6.3% (inactive). `Nc1ccc(Br)cc1` was tested, and the “activation” value was -8.53% (inactive). In the case of `COP(N)(=O)SC` (stereo not given), the outcome is reported as “inactive”. `CC(Cl)Cl` was tested, and the “activation” value was -0.18% (inactive). With `O=NN(c1ccccc1)c1ccccc1` the outcome was “inactive”. With `O=C(O)CC(O)(CC(=O)O)C(=O)O` the outcome was “inactive”. In the case of `O=[N+]([O-])c1cccc2ccccc12`, the outcome is reported as “inactive”. For `CCSC(=O)Cl`, the “activation” value was 0.936% (inactive). With `Brc1ccc(Oc2cc(Br)c(Br)cc2Br)c(Br)c1` the outcome was “inactive”. For `Cc1cccc([N+](=O)[O-])c1`, the outcome was “inactive”. For `CCOP(=S)(OCC)Oc1ccc([N+](=O)[O-])cc1`, the outcome was “inactive”. For `COC1=CC(=O)O[C@@H](/C=C/c2ccc3c(c2)OCO3)C1`, the “activation” value was -3.67% (inactive). For `C=C(Cl)Cl`, the “activation” value was 5.13% (inactive). For `CC(COc1ccc(Oc2ccccc2)cc1)Oc1ccccn1` (stereo not given), the outcome was “inactive”. For `O=S(=O)(O)c1ccccc1`, the “activation” value was 8.65% (inactive). For `C/C=C/C=C/C(=O)O`, the “activation” value was -1.8% (inactive). `CCCC(=O)Cl` was tested, and the “activation” value was 9.56% (inactive). With `c1nc[nH]n1` the “activation” value was 6.28% (inactive). `O=CCCCC=O` was tested, and the “activation” value was -8.55% (inactive). For `C=C(C)C1CC=C(C)C(O)C1` (stereo not given), the “activation” value was 4.78% (inactive). `Clc1cc(Cl)c(-c2cc(Cl)c(Cl)cc2Cl)cc1Cl` was tested, and the outcome was “inactive”. For `CNC(=O)N(C)c1nnc(C(C)(C)C)s1`, the “activation” value was -3.81% (inactive). `Brc1ccccc1` was tested, and the outcome was “inactive”. With `C=CC(=O)OCC` the “activation” value was 4.22% (inactive). In the case of `CCC[CH2][Sn]([Cl])([Cl])[Cl]`, the outcome is reported as “inactive”. `CCOc1ccc2c(c1)C(C)=CC(C)(C)N2` was tested, and the “activation” value was 8.2% (inactive).
